Experimental data reported in PubChem BioAssay (NCI).
Compounds without any hit were thinned out: in the full panel of roughly 83,000, 20% have a hit.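 Each cell line was grown in a 96-well plate and treated with one concentration of compound for 48 hours. Values below 10 were considered active.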 Active and inactive are the calls of the source.

Test system: A549/ATCC NSCLC
Experiment: NCI-60 one-dose screen, 48 h (100 = growth as untreated, 0 = no growth, -100 = all killed)
Conditions: 10 µM unless noted

Row | SMILES | growth
1 | CCCCCc1ccc(S(=O)(=O)Nc2cc(-c3csc(NC(=O)CN4CCN(CCO)CC4)n3)ccc2OC)cc1 | 43.4% (inactive)
2 | N/C(=N\C(N)=N\c1nc2ccccc2s1)c1ccc(C(F)(F)F)cc1 | 6.31% (active)
3 | CCn1c(SCC(=O)Nc2cccc(C(=O)/C=C/c3ccc(Br)cc3)c2)nc2ccccc2c1=O | 77.7% (inactive)
4 | O=S(=O)(NCCCNc1nccc(-c2[nH]c(-c3ccccc3)nc2-c2ccc(Cl)c(O)c2)n1)c1ccc(Br)cc1 | 30.2% (inactive)
5 | CS(=O)(=O)Nc1cc(-c2ccc3ncc(C#N)c(N[C@H](CO)c4ccccc4)c3c2)cnc1Cl | 83.5% (inactive)
6 | Cn1ccnc1C(=O)/C=C/c1ccc(CNC(=O)c2ccc(Cl)cc2)cc1 | 8.09% (active)
7 | O=C(Cn1cc(-c2ccccc2)nn1)Nc1nc(-c2ccc(Cl)cc2)cs1 | 103% (inactive)
8 | Nc1cc(F)ccc1NC(=O)c1ccc(NC(=O)C/C=C/c2cccnc2)cc1 | 55.9% (inactive)
9 | CCOC(=O)C1=NNC(c2ccc(Cl)cc2)C1C(=O)N1C(=S)NC(=O)C1CC(C)C (stereo not drawn) | 110% (inactive)
10 | COc1ccc(S(=O)(=O)NCCCNc2nccc(-c3[nH]c(-c4ccccc4)nc3-c3ccc(Cl)c(O)c3)n2)cc1 | 102% (inactive)
11 | N=c1c2cc(-c3ccccc3)oc2ncn1/N=C/c1ccc(Br)cc1 | 44.2% (inactive)
12 | CS(=O)(=O)Nc1cc(-c2ccc3ncc(C#N)c(Nc4cccc(Cl)c4F)c3c2)cnc1Cl | 4.61% (active)
13 | C=CCn1c(SCC(=O)Nc2ccc(C(=O)/C=C/c3ccc(Cl)cc3)cc2)nnc1-c1c[nH]c2ccccc12 | 64.8% (inactive)
14 | Cc1ccc(NC(=O)c2ccc(CN3CCN(C)CC3)cc2)cc1Oc1ccc(-c2[nH]nc3ncnc(N)c23)cc1 | 98.8% (inactive)
15 | c1ccc(C(c2nc3ncncc3[nH]2)N2CSc3nc4ccccc4n3C2)cc1 (stereo not drawn) | 107% (inactive)
16 | COc1ccc(Cn2cc3c(c2-c2cc(OC)c(OC)c(OC)c2)CCc2c(CN4CCCC4)noc2-3)cc1 | 25.8% (inactive)
17 | CC1=CC(=O)C2=C(C)CC(OC(=O)CCc3ccccc3)[C@@H]3[C@H](OC(=O)[C@@H]3C)[C@@H]12 (stereo partly drawn) | 89% (inactive)
18 | CCCCCc1ccc(S(=O)(=O)Nc2cccc(-c3csc(NC(=O)CN4CCN(CCO)CC4)n3)c2)cc1 | 78.9% (inactive)
19 | O=C(Nc1ccc(F)c(F)c1)c1cc(-c2ccc(F)cc2F)ccc1O | 8.98% (active)

Row | SMILES | growth
20 | COc1c(N2CC3CCCNC3C2)c(F)cc2c(=O)c(C(=O)N/N=C/c3ccc(N(C)C)cc3)cn(C3CC3)c12 (stereo not drawn) | 88.7% (inactive)
21 | CC(=O)C1=C(C)NC(NN)=NC1c1cccc(Cl)c1 (stereo not drawn) | 110% (inactive)
22 | C=CCn1c(SCC(=O)Nc2ccc(C(=O)/C=C/c3ccc(Br)cc3)cc2)nnc1-c1c[nH]c2ccccc12 | 73.5% (inactive)
23 | COc1cc(Cn2cc3c(c2)-c2onc(CN4CCCC4)c2CC3)cc(OC)c1OC | 100% (inactive)
24 | O=C1Nc2ccccc2/C1=C/c1ccc(CO)n1-c1ccc(Cl)cc1 | 59% (inactive)
25 | O=C(CSc1nc2ccccc2c(=O)n1-c1ccc(Cl)cc1)N/N=C/c1ccc(N2CCCCC2)cc1 | 49.4% (inactive)
26 | Cc1ccc(-n2c(/C=C3\C(=O)Nc4ccccc43)ccc2CO)cc1 | 71.3% (inactive)
27 | NC(=O)c1c(NC(=O)c2ccc(F)cc2F)sc2c1CCC(=O)C2 | 106% (inactive)
28 | CCC(CC)N1C(=O)/C(=c2\sc3n(c2=O)NC2C(N=3)N(CC)C(=O)N2CC)c2ccccc21 (stereo not drawn) | 57.6% (inactive)
29 | Clc1cccc(/C=N/Nc2nc(N/N=C/c3cccc(Cl)c3Cl)nc(N3CCCCC3)n2)c1Cl | 55.6% (inactive)
30 | CCn1c2ccccc2c2cc(-n3nncc3-c3ccccc3)ccc21 | 24.5% (inactive)
31 | Cc1c(Cl)cccc1S(=O)(=O)Nc1ccc2c(c1)C(=O)N(C1CCC(=O)NC1=O)C2=O (stereo not drawn) | 104% (inactive)
32 | COc1ccc(NC(=O)CSc2nnc(-c3ccc4nc(-c5ccccc5)[nH]c4c3)o2)cc1 | 101% (inactive)
33 | CCOP(=O)(OCC)OC[C@]12CCC(C)(C)C=C1[C@H]1CC[C@@H]3[C@@]4(C)CC[C@H](OP(=O)(OCC)OCC)C(C)(C)[C@@H]4CC[C@@]3(C)[C@]1(C)CC2 | -45.3% (active)
34 | CCOC(=O)C(=O)CC(=O)N1C(=S)NC(=O)C1CC(C)C (stereo not drawn) | 103% (inactive)
35 | COc1cc(Cn2cc3c(c2)-c2onc(CN4CCOCC4)c2CC3)cc(OC)c1OC | 101% (inactive)
36 | CC/C(=C/c1cc(OC)ccc1O)c1ccc2cc(OC)ccc2[o+]1 | 58.3% (inactive)
37 | O=C(O)c1ccc(-n2cc(CNc3cc(F)c(F)c(F)c3)c(-c3cccc(F)c3)n2)cc1 | 77.2% (inactive)
38 | C=CCn1c(SCC(=O)Nc2ccc(C(=O)/C=C/c3cccc([N+](=O)[O-])c3)cc2)nnc1-c1c[nH]c2ccccc12 | 93.9% (inactive)
